A short description of experiment [1]: small molecules captured by biotinylated probe aFSTL3 – biochemical, small-molecule microarray, fluorescence 635/667, stem cell growth factor project, primary screen (AID 1064).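 Further: measures binding of the biotinylated anti-FSTL3 antibody to printed compounds.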 The note with it: higher = more signal.
A short description of experiment [2]: binders from COS7 lysate, DM2A8 probe, primary screen, torsin A project, cell lysate, small-molecule microarray, fluorescence 635/667 (AID 1065). As to conditions: higher = more signal, COS7 lysate expressing mutant human TOR1A.
Experiment [3] can be described thus: small molecules captured by biotinylated probe aFGF2 – biochemical, small-molecule microarray, fluorescence 635/667, stem cell growth factor project, primary screen (AID 1067).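 Further: measures binding of biotinylated aFGF2 protein to printed compounds on slides; z-score merges feature fluorescence and signal-to-noise across triplicate slides.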 The note with it: higher = more signal.
The nature of experiment [4]: small molecules captured by biotinylated probe aFGF10 – biochemical, small-molecule microarray, fluorescence 635/667, stem cell growth factor project, primary screen (AID 1071).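 Further: score merges 667 nm spot intensity and signal to noise from triplicate slides.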 The note with it: higher = more signal.
Experiment [5] has as its target Neurogenic locus notch homolog protein 2 (Homo sapiens) (UniProt Q04721). In words: small molecules binding Notch2 protein – biochemical, small-molecule microarray, 635 nm fluorescence, stem cell growth factors, primary screen (AID 1073). The note with it: higher = more signal.
Experiment [6] addresses Pro-neuregulin-1, membrane-bound isoform (Homo sapiens) (UniProt Q02297). As to the kind of experiment: small molecules binding neuregulin-1 protein – biochemical, small-molecule microarray, fluorescence 635/667, psychiatric disease protein project, primary screen (AID 1075).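 Further: score combines 667 nm spot fluorescence with signal to noise.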 As to conditions: NRG1 binding, 635 nm fluorescence, higher = more signal.
For experiment [7], the system named is Neuregulin-1 EGF-like domain. In words: small molecules binding NRG1 EGF domain – biochemical, small-molecule microarray, 635 nm fluorescence, primary screen (AID 1081).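 Further: binding of the protein to compounds printed on small-molecule microarray slides.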 As to conditions: higher = more signal.
Experiment [8] can be described thus: FRG1 expression reporter modulators in myotubes – cell-based, C2C12 myotubes, firefly/Renilla luciferase, luminescence, FRG1 inhibition for FSHD, primary screen (AID 1084). The note with it: FRG1 promoter luciferase, higher = more signal, called active from +8 up or from −8 down.
The nature of experiment [9]: small molecules captured by biotinylated probe aFST – biochemical, small-molecule microarray, fluorescence 635/667, stem cell growth factor project, primary screen (AID 1086).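 Further: score merges 667 nm fluorescence with signal-to-noise of each printed compound spot.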 As to conditions: higher = more signal.
Experiment [10] is described as follows: binders of probe aHhip on microarray, primary screen, stem cell growth factor project, biochemical, small-molecule microarray, fluorescence 635/667 (AID 1087).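 Further: score merges spot fluorescence at 667nm with spot signal to noise ratio.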 The note with it: higher = more signal.
Experiment [11] relates to PRMT1 (protein arginine N-methyltransferase 1). As to the kind of experiment: small molecules binding arginine methyltransferase PRMT1 – biochemical, small-molecule microarray, 635 nm fluorescence, primary screen (AID 1088).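 Further: binding of Prmt1 protein to compounds spotted on small-molecule microarray slides.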 The note with it: higher = more signal.
The nature of experiment [12]: growth effects on S. cerevisiae YJM789 – YJM789 clinical isolate, OD600, 24 h, basal, primary screen (AID 1089).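 Further: growth of clinical yeast isolate S. cerevisiae YJM 789 seeded 1000 cells per well; test concentration not given here.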 The note with it: higher = more signal, called active from +8 up or from −8 down.
Experiment [13] can be described thus: S. pombe growth modifiers, basal conditions – strain 972, OD600, 24 h, no modulator, primary screen (AID 1090).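 Further: basal condition with compound alone and no growth modifier present; test concentration not given here.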 The note with it: S. pombe 972 growth, higher = more signal, called active from +8 up or from −8 down.
Experiment [14] is described as follows: budding yeast growth modifiers under rapamycin – strain BY4716, OD600, 96 h, primary screen (AID 1091). Further: test concentration not given here. As to conditions: S. cerevisiae BY4716 + rapamycin, higher = more signal, called active from +8 up or from −8 down.
For experiment [15], the target named is Torsin-1A-interacting protein 2 (Homo sapiens) (UniProt Q8NFQ8). As to the kind of experiment: small molecules binding lysate-expressed LULL1 – cell lysate, human LULL1 lysate, 635/667 nm fluorescence, primary screen (AID 1092).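 Further: probe is lysate of COS7 cells overexpressing human LULL1; score merges per-feature 667 nm fluorescence with signal-to-noise.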 As to conditions: small-molecule microarray, hLULL1 lysate binding, 635 nm fluorescence; higher = more signal.
Sequence of Torsin-1A-interacting protein 2 (Homo sapiens) (Q8NFQ8 whole entry, looked up): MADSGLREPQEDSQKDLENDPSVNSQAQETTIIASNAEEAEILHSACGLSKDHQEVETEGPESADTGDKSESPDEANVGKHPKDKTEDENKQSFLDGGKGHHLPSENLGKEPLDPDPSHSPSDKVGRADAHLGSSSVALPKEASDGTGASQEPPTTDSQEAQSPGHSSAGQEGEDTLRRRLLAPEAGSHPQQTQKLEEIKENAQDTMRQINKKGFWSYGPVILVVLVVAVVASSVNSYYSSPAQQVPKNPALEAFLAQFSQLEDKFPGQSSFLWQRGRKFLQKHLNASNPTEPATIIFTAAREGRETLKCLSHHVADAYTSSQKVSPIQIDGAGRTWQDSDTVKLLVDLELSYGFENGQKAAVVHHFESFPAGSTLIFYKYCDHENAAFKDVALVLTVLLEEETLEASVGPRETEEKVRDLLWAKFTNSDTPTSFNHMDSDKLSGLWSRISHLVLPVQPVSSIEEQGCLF
The nature of experiment [16]: optical density change of DRC41 E. coli – strain DRC41, OD650, 24 h, E. coli filamentation project, primary screen (AID 1093).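 Further: MC1000 strain lacking acrAB efflux and sulA so SOS filamentation is blocked; test concentration not given here.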 As to conditions: E. coli DRC41 growth, higher = more signal, called active from +8 up or from −8 down.
Experiment [17] is described as follows: probe aLefty2 binding to arrayed compounds – biochemical, biotinylated probe, 635/667 nm fluorescence, primary screen (AID 1094).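 Further: score merges spot fluorescence near 667 nm with spot signal-to-noise ratio.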 The note with it: small-molecule microarray, higher = more signal.
The test system of experiment [18] is Noggin (protein binding on small-molecule microarray). As to the kind of experiment: small molecules binding Noggin protein – biochemical, 635/667 nm fluorescence, primary screen (AID 1095).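 Further: score merges 667 nm feature fluorescence with signal to noise over triplicate slides.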 As to conditions: 635 nm fluorescence, higher = more signal.
The target in experiment [19] is Neurogenic locus notch homolog protein 3 (Homo sapiens) (UniProt Q9UM47). As to the kind of experiment: small molecules binding NOTCH3 protein – biochemical, 635/667 nm fluorescence, primary screen (AID 1096). As to conditions: small-molecule microarray, 635 nm fluorescence, higher = more signal.
Experiment [20] can be described thus: probe aEGFR binding to arrayed compounds – biochemical, biotinylated probe, 635/667 nm fluorescence, primary screen (AID 1097).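 Further: probe is a biotinylated anti-EGFR antibody binding compounds printed on slides; score combines fluorescence near 667 nm and signal to noise of each spot.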 The note with it: small-molecule microarray, higher = more signal.

Active and inactive are the calls of the source.

Sequence of Pro-neuregulin-1, membrane-bound isoform (Homo sapiens) (Q02297 whole entry, looked up, the tested form may be a part, canonical isoform): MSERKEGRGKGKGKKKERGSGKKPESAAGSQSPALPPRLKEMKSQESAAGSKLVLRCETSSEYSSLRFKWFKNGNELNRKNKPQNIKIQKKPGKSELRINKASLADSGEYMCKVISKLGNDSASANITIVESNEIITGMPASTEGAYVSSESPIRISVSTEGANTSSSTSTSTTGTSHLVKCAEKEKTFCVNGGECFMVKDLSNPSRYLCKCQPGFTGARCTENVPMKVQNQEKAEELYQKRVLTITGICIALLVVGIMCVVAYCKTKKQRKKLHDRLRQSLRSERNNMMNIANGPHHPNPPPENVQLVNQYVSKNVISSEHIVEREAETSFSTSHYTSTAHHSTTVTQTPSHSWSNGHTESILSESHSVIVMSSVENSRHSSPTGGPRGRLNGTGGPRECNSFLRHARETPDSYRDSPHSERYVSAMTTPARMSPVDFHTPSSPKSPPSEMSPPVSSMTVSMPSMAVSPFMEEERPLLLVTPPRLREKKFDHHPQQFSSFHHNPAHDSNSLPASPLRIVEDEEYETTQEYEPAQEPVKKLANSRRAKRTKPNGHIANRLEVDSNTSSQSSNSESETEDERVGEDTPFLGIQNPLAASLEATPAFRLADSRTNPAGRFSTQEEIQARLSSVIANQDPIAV
Sequence of Neurogenic locus notch homolog protein 2 (Homo sapiens) (Q04721 whole entry, looked up, canonical isoform): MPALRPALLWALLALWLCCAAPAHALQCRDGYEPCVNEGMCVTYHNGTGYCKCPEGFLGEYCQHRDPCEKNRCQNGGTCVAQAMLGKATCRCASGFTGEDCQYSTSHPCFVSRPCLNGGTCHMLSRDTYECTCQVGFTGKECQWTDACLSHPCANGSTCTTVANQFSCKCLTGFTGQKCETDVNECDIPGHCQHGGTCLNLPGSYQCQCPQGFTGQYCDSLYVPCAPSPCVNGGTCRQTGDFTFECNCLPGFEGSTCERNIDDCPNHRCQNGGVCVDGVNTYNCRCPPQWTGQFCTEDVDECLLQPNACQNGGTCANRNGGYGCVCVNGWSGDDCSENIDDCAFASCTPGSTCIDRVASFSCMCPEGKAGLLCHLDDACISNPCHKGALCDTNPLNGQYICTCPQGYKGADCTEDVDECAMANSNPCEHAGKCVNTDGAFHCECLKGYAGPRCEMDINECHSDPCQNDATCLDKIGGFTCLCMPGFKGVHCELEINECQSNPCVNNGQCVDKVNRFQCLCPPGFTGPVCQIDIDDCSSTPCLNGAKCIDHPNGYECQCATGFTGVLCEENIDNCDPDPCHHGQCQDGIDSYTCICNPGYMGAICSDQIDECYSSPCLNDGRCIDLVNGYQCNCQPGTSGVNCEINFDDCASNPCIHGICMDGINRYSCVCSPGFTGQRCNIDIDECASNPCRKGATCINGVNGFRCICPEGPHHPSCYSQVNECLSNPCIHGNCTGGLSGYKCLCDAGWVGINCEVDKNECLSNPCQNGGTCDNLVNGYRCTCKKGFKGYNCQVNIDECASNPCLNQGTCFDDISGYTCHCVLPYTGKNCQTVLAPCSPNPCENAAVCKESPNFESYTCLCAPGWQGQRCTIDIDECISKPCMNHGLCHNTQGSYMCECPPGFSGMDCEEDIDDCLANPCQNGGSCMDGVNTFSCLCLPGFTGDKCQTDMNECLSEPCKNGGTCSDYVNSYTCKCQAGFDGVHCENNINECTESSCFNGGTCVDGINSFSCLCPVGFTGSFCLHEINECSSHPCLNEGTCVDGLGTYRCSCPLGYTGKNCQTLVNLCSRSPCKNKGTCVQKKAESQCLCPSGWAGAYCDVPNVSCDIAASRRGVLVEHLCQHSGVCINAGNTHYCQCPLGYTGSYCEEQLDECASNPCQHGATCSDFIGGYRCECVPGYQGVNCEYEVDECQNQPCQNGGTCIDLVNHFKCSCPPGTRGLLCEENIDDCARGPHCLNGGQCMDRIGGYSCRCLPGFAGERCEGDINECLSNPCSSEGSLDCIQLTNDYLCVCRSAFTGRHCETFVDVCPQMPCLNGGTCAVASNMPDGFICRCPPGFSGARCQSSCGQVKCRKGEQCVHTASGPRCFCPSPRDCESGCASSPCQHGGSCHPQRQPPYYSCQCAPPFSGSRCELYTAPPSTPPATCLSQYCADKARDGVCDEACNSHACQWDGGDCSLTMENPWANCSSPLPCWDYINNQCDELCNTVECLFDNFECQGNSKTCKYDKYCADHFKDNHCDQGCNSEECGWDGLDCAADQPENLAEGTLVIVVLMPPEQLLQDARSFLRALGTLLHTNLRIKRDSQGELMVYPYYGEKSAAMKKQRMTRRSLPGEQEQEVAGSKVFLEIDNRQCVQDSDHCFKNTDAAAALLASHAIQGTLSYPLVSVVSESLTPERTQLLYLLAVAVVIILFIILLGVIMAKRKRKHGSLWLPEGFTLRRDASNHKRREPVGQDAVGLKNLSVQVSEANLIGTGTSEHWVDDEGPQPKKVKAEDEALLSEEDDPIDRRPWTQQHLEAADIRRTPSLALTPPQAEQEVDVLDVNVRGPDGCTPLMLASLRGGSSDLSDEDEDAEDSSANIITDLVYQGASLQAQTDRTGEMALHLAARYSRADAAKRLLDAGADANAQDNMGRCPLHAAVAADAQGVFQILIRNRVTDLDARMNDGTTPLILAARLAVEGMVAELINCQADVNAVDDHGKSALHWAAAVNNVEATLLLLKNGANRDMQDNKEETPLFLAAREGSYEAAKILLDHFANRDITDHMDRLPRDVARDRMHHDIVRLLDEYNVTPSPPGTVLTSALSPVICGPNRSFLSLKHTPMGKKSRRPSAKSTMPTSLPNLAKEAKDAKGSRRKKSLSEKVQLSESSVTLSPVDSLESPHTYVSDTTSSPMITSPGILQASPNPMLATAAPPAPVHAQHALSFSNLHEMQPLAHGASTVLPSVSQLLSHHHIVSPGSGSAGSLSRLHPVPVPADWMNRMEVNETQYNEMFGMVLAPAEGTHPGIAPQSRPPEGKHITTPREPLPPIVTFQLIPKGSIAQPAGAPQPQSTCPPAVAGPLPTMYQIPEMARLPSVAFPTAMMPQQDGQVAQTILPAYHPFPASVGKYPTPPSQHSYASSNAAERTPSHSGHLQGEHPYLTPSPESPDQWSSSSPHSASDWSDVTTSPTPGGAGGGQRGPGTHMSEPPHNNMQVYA

As to `CN1C(=O)C2C=CC(C(O)COCc3ccccc3)N(Nc3ccc([N+](=O)[O-])cc3[N+](=O)[O-])C2C1=O` (stereo not given), the composite z-score in [1] was 0.0982; in experiment [2], -0.0795; in experiment [3], 0.0952; in [4], 0.475; in [5] it was 0.172; in experiment [6] it was 0.0948. For the same compound, the composite z-score is 0.752 in experiment [7]; 0.329 in [9]; -0.167 in experiment [10]; 0.332 in [11]; 1.78 in experiment [15]; 0.229 in experiment [17]. For the same compound, the composite z-score in [18] is -0.39; in experiment [19] it was -0.282; in [20] it was -0.146. Moreover, the z-score was 1.16 (inactive) in experiment [8]; 0.629 (inactive) in [12]; -1.58 (inactive) in experiment [13]; 0.308 (inactive) in experiment [14]; -0.278 (inactive) in experiment [16].

For the compound `O=C(NC1CC1)[C@@H]1c2ccccc2C(=O)N(C2CCCCC2)[C@H]1c1ccc(CO)cc1`, the composite z-score was 0.954 in experiment [1]; 0.642 in experiment [2]; 0.0611 in [3]; -0.142 in experiment [4]; 0.254 in experiment [5]; 1.79 in [6]. Also, the composite z-score in experiment [7] is 1.29; in experiment [9], 0.575; in experiment [10], -0.228; in experiment [11], 0.384; in experiment [15], 2.76; in experiment [17], 0.322. Moreover, the composite z-score in experiment [18] was -0.923; in experiment [19] it was 0.25; in [20], 0.595. The z-score in [8] was -0.601 (inactive); in [12], 0.116 (inactive); in experiment [13], -0.0911 (inactive); in experiment [14], 0.0861 (inactive); in experiment [16], 0.398 (inactive).

For the compound `COc1ccc([Si](C)(C)[C@H]2[C@H](CC(=O)N3CCC[C@H]3CO)O[C@@]3(C(=O)N(C)c4ccccc43)[C@@H]2C)cc1`, the composite z-score in experiment [1] was 0.735; in experiment [2], 0.384; in [3], -0.0375; in experiment [4], -0.0959; in [5], -0.711; in experiment [6], 0.63. The composite z-score is 1.4 in [7]; 0.324 in [9]; 0.394 in [10]; 0.969 in experiment [11]; 0.757 in experiment [15]; -0.0258 in experiment [17]. Besides, the composite z-score in experiment [18] is 1.85; in [19], 0.207; in experiment [20], -0.151. Further, the z-score in experiment [8] is -0.0568 (inactive); in experiment [12], -0.42 (inactive); in experiment [13] it was -0.134 (inactive); in experiment [14], -0.401 (inactive); in experiment [16] it was -0.735 (inactive).

On to `[N-]=[N+]=NCc1ccccc1[C@H]1OC(c2ccc(OCCCO)cc2)=N[C@@]1(Cc1ccccc1N=[N+]=[N-])C(N)=O`, for which the composite z-score in experiment [1] was found to be 0.0097; in experiment [2], 0.998; in experiment [3], 0.05; in [4] it was 0.995; in [5] it was 1.54; in experiment [6] it was 1.7. Also, the composite z-score in experiment [7] is 1.11; in experiment [9], 1.76; in experiment [10] it was -0.156; in [11] it was 1.56; in [15], 3.31; in experiment [17] it was 0.0573. Besides, the composite z-score is 0.412 in experiment [18], 1.09 in experiment [19] and 0.0009 in experiment [20]. Also, the z-score in [8] is 4.46 (inactive); in experiment [12] it was 0.61 (inactive); in [13], -0.678 (inactive); in [14], -1.39 (inactive); in experiment [16], 0.0539 (inactive).

For `COc1cccc(C)c1NC(=O)O[C@H]1[C@H](OC(=O)Nc2ccccc2-c2ccccc2)[C@@H](OC(=O)Nc2ccccc2-c2ccccc2)[C@@H](OC)O[C@@H]1CO`, the composite z-score is -0.182 in [1]; 0.968 in experiment [2]; 0.141 in experiment [3]; 1.17 in experiment [4]; 1.61 in experiment [5]; 1.74 in experiment [6]. In addition, the composite z-score stood at 1.38 in experiment [7]; 1.64 in experiment [9]; 0.053 in [10]; 1.53 in experiment [11]; 3.54 in [15]; 0.0426 in experiment [17]. Moreover, the results for the composite z-score in experiment [18], in experiment [19] and in experiment [20] were 1.36, 0.542 and 0.0059, respectively. Moreover, the z-score in experiment [8] was 0.945 (inactive); in [12], 3.84 (inactive); in experiment [13] it was 2.59 (inactive); in [14] it was 3.5 (inactive); in experiment [16], -0.692 (inactive).

For the origin of these results see PubChem BioAssay.
